Reference: PubChem BioAssay AID1026 (Columbia University Molecular Screening Center, 2008)

target: Bifunctional epoxide hydrolase 2 (Homo sapiens) (UniProt P34913); assay: sEH inhibitor concentration-response potency, dose response, biochemical, human sEH, fluorescence, Infinite200 (AID 1026); conditions: recombinant human sEH, fluorogenic substrate, at 0.2 µM, active compounds read high
Sequence (P34913 whole entry, looked up): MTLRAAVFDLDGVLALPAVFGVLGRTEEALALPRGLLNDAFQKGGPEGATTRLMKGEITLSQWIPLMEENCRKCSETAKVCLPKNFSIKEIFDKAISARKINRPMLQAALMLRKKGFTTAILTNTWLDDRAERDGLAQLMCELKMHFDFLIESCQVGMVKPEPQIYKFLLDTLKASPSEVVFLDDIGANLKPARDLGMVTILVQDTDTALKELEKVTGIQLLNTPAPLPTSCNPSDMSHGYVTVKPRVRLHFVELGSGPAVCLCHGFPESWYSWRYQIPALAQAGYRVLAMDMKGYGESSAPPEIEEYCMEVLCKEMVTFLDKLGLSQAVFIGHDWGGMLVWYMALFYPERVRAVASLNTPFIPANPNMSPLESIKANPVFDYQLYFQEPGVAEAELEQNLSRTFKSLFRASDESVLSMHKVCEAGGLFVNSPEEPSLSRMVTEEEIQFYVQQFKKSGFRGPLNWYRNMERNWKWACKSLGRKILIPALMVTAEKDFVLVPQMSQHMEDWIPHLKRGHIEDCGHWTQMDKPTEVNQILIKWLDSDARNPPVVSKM

inhibition, inactive:
O=C(N[C@@H](Cc1ccccc1)C(=O)NC1CCCCCC1)c1ccco1 36.3%, COc1ccccc1NS(=O)(=O)c1cccc(C(=O)NN)c1 42.3%, CCC(C)c1ccc(NC(=O)c2cccs2)cc1 (centres undefined) 68%, CCN(CCNC(=O)C1CCN(Cc2nc(-c3cccc(Cl)c3)oc2C)CC1)c1ccccc1 45.4%, CCc1ccc(NC(=O)Nc2ccc3c(c2)N(C)C(=O)CS3)cc1 61.2%, CCOc1ccc(NC(=O)c2ccc(F)c(S(=O)(=O)N3CCN(c4ccccn4)CC3)c2)cc1 64.3%, CCC(C)[C@H](NC(=O)NCc1ccccc1Cl)C(=O)OC (some centres undefined) 48.1%, CCOC(=O)CSc1nc2ccccc2c(=O)n1CC1CCC(C(=O)NCc2ccco2)CC1 (centres undefined) 45.6%, O=C(NCCC1=CCCCC1)c1ccc(Cl)c(S(=O)(=O)N2CCOCC2)c1 68.1%, CCCCC(CC)CNC(=O)C1CCCN(S(=O)(=O)c2cnc[nH]2)C1 (centres undefined) 49.9%, O=C(NCc1cccs1)C1CCC(CNS(=O)(=O)c2ccc(Br)s2)CC1 (centres undefined) 62.3%, Cc1ccc2c(c1)nnn2C1CCN(C(=O)NC23CC4CC(CC(C4)C2)C3)CC1 60.5%, Cc1cc(N2CCCC(C(=O)Nc3ccc4c(c3)CCC4)C2)n2ncnc2n1 (centres undefined) 50.2%, COc1ccc(OC)c(/C=N/NC(=O)c2csc3ccccc23)c1 51.1%, Cc1ccc(N(CC(=O)NC2CCCCC2)C(=O)c2ccc(C)s2)cc1 43.7%, CC(Cc1cccs1)NC(=O)Nc1ccc(Cl)cc1 (centres undefined) 60.6%, O=C(CN1C(=O)c2ccccc2S1(=O)=O)Nc1ccc(S(=O)(=O)N2CCCCC2)cc1 49.9%, CC(C)(C)c1cnnn1-c1ccc(NC(=O)c2ccc3c(c2)OCO3)cc1 68.6%, O=C(NCCc1ccccc1)NC1CCCCC1 44.6%, O=C(Nc1ccc(Cc2ccncc2)cc1)C1CCC(N2C(=O)C3C4C=CC(C5CC45)C3C2=O)CC1 (centres undefined) 56.4%, O=C(NCCC(c1ccccc1)c1ccccc1)c1ccc(Br)o1 72%, Cc1c(Cl)c([N+](=O)[O-])nn1Cc1ccc(C(=O)N/N=C\c2cccc(Br)c2)o1 66.8%, Cn1c(C(=O)N2CCCC(C(=O)NCCCSC3CCCCC3)C2)cc2sccc21 (centres undefined) 49.4%, O=C(CCCCCn1c(=S)[nH]c2ccccc2c1=O)NCc1ccc2c(c1)OCO2 59.3%, O=C(NC12CC3CC(CC(C3)C1)C2)N1CC2Cc3cccc(=O)n3C(C2)C1 (centres undefined) 54.2%, O=C(NCCC1=CCCCC1)C1CCCN(S(=O)(=O)c2ccccc2)C1 (centres undefined) 48.7%, O=C(COc1c(F)c(F)c(C(F)(F)F)c(F)c1F)Nc1ccc(N2CCOCC2)c(Cl)c1 49.2%, CCOc1ccc(NC(=O)NCC2CCN(c3ccc(OC)cc3)C2)cc1 (centres undefined) 26.9%, COCCNC(=O)CN1CCC(NC(=O)Nc2ccc(C(F)(F)F)cc2)CC1 54.7%, O=C(COC(=O)c1ccc(S(=O)(=O)NCc2ccco2)cc1)NC1CCCCCC1 62.6%, CCn1nc(CC(=O)Nc2ccc(-n3cnnn3)c(C)c2)c2ccccc2c1=O 48.9%, CC(=O)NC(=S)Nc1ccc(NC(=O)COc2ccc(Cl)cc2Cl)cc1 44.2%, O=C(NCCc1c[nH]c2ccccc12)C1CCC(Cn2c(=S)[nH]c3ccccc3c2=O)CC1 (centres undefined) 72.7%, CC(Cc1cccs1)NC(=O)Nc1ccc(Cl)c(Cl)c1 (centres undefined) 65.5%, O=C(Nc1ccc(N2CCOCC2)cc1)Nc1ccc(Cl)c(Cl)c1 40%, CC(Cc1cccs1)NC(=O)Nc1cccc(Cl)c1 (centres undefined) 51.7%, O=C(NCCC1=CCCCC1)C1CCCN(c2nc3ccccc3o2)C1 (centres undefined) 53.6%, CC1CCCCN1C(=O)NC12CC3CC(CC(C3)C1)C2 (centres undefined) 16.8%, C=CCN1C(=O)CSc2ccc(C(=O)NCCC3=CCCCC3)cc21 55.8%
